Source: PubChem BioAssay
TEAD-YAP block – TEAD-YAP interaction inhibition; HEK-TIYL cells, TEAD-Gal4/YAP UAS-luciferase luminescence; inhibition, % at 9.12 µM; 640,000 tested, 1.4% active; AID 1259422; in the data active = inhibition above about 32%;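 also: 0% = median of test compound wells and 100% = reference inhibitor wells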
GPR151 ag – activators of human GPR151 | Q8TDV0 | PathHunter beta-arrestin GPR151 cells, luminescence | activation, % at 11.2 µM | 650,000 tested, 1% active; in the data active = activation above about 4.9%;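 also: 0% = median of compound wells and 100% = cells with positive control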
FBW7 act – human FBW7 E3 ligase activation, primary screen | 650,000 tested, 0.13% active | normalized activity (activation), % at 26.1 µM | AID 1259310 | AlphaScreen FBW7–phospho-cyclin E peptide binding, activator screen | Q969H0; in the data active = normalized activity above about 1.9%;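 also: purified mutant Fbw7 with reduced substrate affinity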
MITF primary – human MITF inhibition, primary screen; O75030; AlphaScreen MITF homodimerization, bead proximity signal; inhibition, % at 2.6 µM; 650,000 tested, 0.91% active; AID 1259374; in the data active = inhibition above about 50%;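 also: 0% = vehicle wells with protein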
Target sequence (O75030 whole entry, looked up): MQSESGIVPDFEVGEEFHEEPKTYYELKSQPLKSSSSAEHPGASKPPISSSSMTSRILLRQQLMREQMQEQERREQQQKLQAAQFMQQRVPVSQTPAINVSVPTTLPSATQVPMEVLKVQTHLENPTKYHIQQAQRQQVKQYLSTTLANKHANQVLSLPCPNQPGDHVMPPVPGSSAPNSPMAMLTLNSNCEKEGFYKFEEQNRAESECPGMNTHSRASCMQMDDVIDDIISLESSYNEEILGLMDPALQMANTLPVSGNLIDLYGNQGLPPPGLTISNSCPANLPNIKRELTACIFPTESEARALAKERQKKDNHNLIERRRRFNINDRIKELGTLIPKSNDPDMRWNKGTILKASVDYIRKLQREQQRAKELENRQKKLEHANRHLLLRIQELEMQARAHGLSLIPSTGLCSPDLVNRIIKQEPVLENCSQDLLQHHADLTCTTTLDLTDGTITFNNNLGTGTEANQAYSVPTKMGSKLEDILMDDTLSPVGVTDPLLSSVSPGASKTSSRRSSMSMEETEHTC
GPR151 conf act – human GPR151 activation, confirmation screen; shares compounds with GPR151 ag; GPR151 PathHunter beta-arrestin cells, luminescence, 90 min; % of EA-reagent control over plate median; activation, % at 11.2 µM; 6,700 tested, under 10 active;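 active = mean percent activation across replicates above the confirmation screen cutoff of 4.91%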
GPR119 ag – counter-screen for GPR151 activators: effect on human GPR119 | shares compounds with GPR151 ag | activation, % at 11.2 µM | GPR119 PathHunter beta-arrestin cells, luminescence, 90 min; 0 = compound-well median, 100 = enzyme-acceptor control | 6,700 tested, 0.3% active | AID 1508611;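 active = mean percent activation in the counterscreen above 29.09%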;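 also: counterscreen on off-target GPR119 to flag nonselective hits from the GPR151 activator screen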
Numbers without * were called inactive. Hits are enriched below; roughly 3.4% of the tested compounds scored in any of these assays.

CCNS(=O)(=O)c1ccc(NC(=O)c2ccc([N+](=O)[O-])cc2)cc1 was read as TEAD-YAP block 1.4, GPR151 ag 5.1*, FBW7 act 0.1, MITF primary 24.1, GPR151 conf act 0.2 and GPR119 ag 1.8.
For C[C@H]1C(=O)N2CCN(Cc3cn(C)nc3-c3ccccc3)C[C@@H]2C(=O)N1C the results were TEAD-YAP block 8.2, GPR151 ag -0.7, FBW7 act 0.5 and MITF primary 10.8.
`CC(NC(=O)C12CC3CC(CC(C3)C1)C2)C(=O)N1CCOCC1` (stereo unspecified) gave TEAD-YAP block -0.8, GPR151 ag 5.0*, FBW7 act -0.7, MITF primary -4.6, GPR151 conf act -0.5 and GPR119 ag -7.1.
For O=[N+]([O-])c1c(N2CCCCC2)ncnc1N1CCCCC1 the results were TEAD-YAP block -3.6, GPR151 ag 4.7, FBW7 act -0.1 and MITF primary 4.8.
Screening C/C(=N\NC(=O)CNC(=O)C1COc2ccccc2O1)c1ccccc1 (stereo unspecified) returned TEAD-YAP block 9.9, GPR151 ag -1.1, FBW7 act 0.0 and MITF primary -26.1.
For CC(=O)NCCNC(=O)c1ccc(Br)s1 the results were TEAD-YAP block -5.7, GPR151 ag 6.0*, FBW7 act 0.0, MITF primary -1.9, GPR151 conf act -0.8 and GPR119 ag -3.6.
Screening CC(C)Nc1ncnc2c1c(-c1ccccc1)cn2-c1ccc(Br)cc1 returned TEAD-YAP block 1.4, GPR151 ag 5.4*, FBW7 act -0.2, MITF primary 1.2, GPR151 conf act -1.4 and GPR119 ag 0.3.
Screening O=C(Nc1ccc(Br)cc1F)NC1CCCCC1 returned TEAD-YAP block -44.6, GPR151 ag 6.6*, FBW7 act -0.1, MITF primary -4.0, GPR151 conf act 0.9 and GPR119 ag -0.1.
For O=C(O)c1cc(C23CC4CC(CC(C4)C2)C3)ccc1O the results were TEAD-YAP block 5.8, GPR151 ag 14.0*, FBW7 act -0.2, MITF primary -9.6, GPR151 conf act -0.4 and GPR119 ag -2.8.
Cc1nc2ccccc2c2nc3ccccc3n12 was read as TEAD-YAP block -2.4, GPR151 ag 0.6, FBW7 act -0.1 and MITF primary -3.0.
CCc1cccc(CC)c1NC(=O)C1CC(=O)N(c2ccc(F)cc2)C1 (stereo unspecified) was read as TEAD-YAP block 9.6, GPR151 ag 0.7, FBW7 act 0.1 and MITF primary 11.8.
COc1ccc(C(=O)NC(=S)NC2CCS(=O)(=O)C2)cc1 (stereo unspecified) was read as TEAD-YAP block 2.4, GPR151 ag 0.3, FBW7 act 0.0 and MITF primary 38.0.
CCS/C(=C(\C#N)C(N)=O)c1ccc(-c2ccccc2)[nH]1 was read as TEAD-YAP block 6.9, GPR151 ag 5.2*, FBW7 act -0.2, MITF primary -2.1, GPR151 conf act 0.1 and GPR119 ag 5.4.
For O=C(Nc1cccnc1)c1cc([N+](=O)[O-])cc([N+](=O)[O-])c1 the results were TEAD-YAP block 1.5, GPR151 ag -1.0, FBW7 act 0.0 and MITF primary 4.4.
Screening O=C(O)c1ccc(/C=C/c2nc3ccccc3s2)cc1 returned TEAD-YAP block -40.2, GPR151 ag -1.7, FBW7 act -0.1 and MITF primary -3.2.
For CC(C)CCn1nc(C(=O)NN)c2ccccc2c1=O the results were TEAD-YAP block -2.6, GPR151 ag 6.0*, FBW7 act 0.1, MITF primary 1.1, GPR151 conf act 0.7 and GPR119 ag 7.1.
`COc1cccc(/C=N/N(CCC#N)C2=NS(=O)(=O)c3ccccc32)c1O` gave TEAD-YAP block -0.9, GPR151 ag 10.4*, FBW7 act 0.0, MITF primary 8.9, GPR151 conf act 0.7 and GPR119 ag -6.9.
Screening O=c1ccn2c(SCc3ccccc3F)nnc2[nH]1 returned TEAD-YAP block 6.7, GPR151 ag -0.2, FBW7 act 0.0 and MITF primary 12.2.
`CCOc1ccc2nc(NCCCO)[nH]c2c1` gave TEAD-YAP block -8.7, GPR151 ag 0.1, FBW7 act -0.1 and MITF primary 0.5.
